According to PubChem BioAssay AID1159580 (chemical genetic matrix, 2015):
In all, about 5,500 compounds went through this assay and about 2,000 (36%) were called active. Roughly 18% stayed inconclusive and do not appear here. The list shows a part of the results. A number with no mark means an inactive call. No stated cut-off is given here; in the data, active means normalized growth mostly below about 0.91 (no sharp cut-off); inconclusive means no clear call, values can overlap the other calls; inactive means mostly above about 0.92.

Assay: chemical genetic growth profiling, strain panel (AID 1159580);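 further: tested at 20 µM; growth read once vehicle control cultures reached saturation at 30 °C; 1 = growth at the plate median or of vehicle wells; lower values mean less growth of the strain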
Conditions: S. cerevisiae deletion strains, growth OD
[1] = locus YAL013W, strain DEP1, active compounds read low
[2] = locus YBR229C, strain ROT2, active compounds read low
[3] = locus YCL061C, strain MRC1, active compounds read low
[4] = locus YDL101C, strain DUN1, active compounds read low
[5] = locus YDR150W, strain NUM1, active compounds read low
[6] = locus YEL061C, strain CIN8, active compounds read low
[7] = locus YGR078C, strain PAC10, active compounds read low
[8] = locus YHR030C, strain SLT2, active compounds read low
[9] = locus YHR087W, strain rtc3, active compounds read low
[10] = locus YJR043C, strain POL32, active compounds read low
[11] = locus YJR075W, strain HOC1, active compounds read low
[12] = locus YLR039C, strain RIC1, active compounds read low
[13] = locus YLR058C, strain SHM2 (second series), active compounds read low
[14] = locus YLR085C, strain ARP6, active compounds read low
[15] = locus YLR262C, strain YPT6, active compounds read low
[16] = locus YML094W, strain GIM5, active compounds read low
[17] = locus YMR219W, strain ESC1, active compounds read low
[18] = locus YMR263W, strain SAP30, active compounds read low
[19] = locus YNL153C, strain GIM3, active compounds read low
[20] = locus YNL298W, strain CLA4 (second series), active compounds read low
[21] = locus YNL322C, strain KRE1, active compounds read low
[22] = locus YNR030W, strain Alg12, active compounds read low
[23] = locus YPL055C, strain LGE1, active compounds read low
[24] = locus YPL241C, strain CIN2, active compounds read low
[25] = locus YPR135W, strain CTF4, active compounds read low
[26] = locus YMR307W, strain GAS1, active compounds read low

ON(Cc1c(F)cccc1Cl)Cc1c(F)cccc1Cl
normalized growth [1]: 0.985
normalized growth [2]: 1.01
normalized growth [3]: 0.997
normalized growth [4]: 0.978
normalized growth [5]: 0.951
normalized growth [6]: 1.02
normalized growth [7]: 0.979
normalized growth [8]: 0.989
normalized growth [9]: 0.986
normalized growth [10]: 1.01
normalized growth [11]: 0.986
normalized growth [12]: 0.816
normalized growth [13]: 1
normalized growth [14]: 0.987
normalized growth [15]: 0.829
normalized growth [16]: 1.01
normalized growth [17]: 0.988
normalized growth [18]: 0.992
normalized growth [19]: 0.976
normalized growth [20]: 1.01
normalized growth [21]: 0.987
normalized growth [22]: 0.993
normalized growth (locus YOL006C, strain TOP1, active compounds read low): 0.966
normalized growth [23]: 1.02
normalized growth [24]: 1
normalized growth [25]: 0.852

Fc1cccc(Cl)c1Cn1nnc(N2CCCCC2)n1
normalized growth [1]: 0.973
normalized growth [2]: 0.96
normalized growth [3]: 0.977
normalized growth [4]: 0.992
normalized growth [5]: 1.01
normalized growth [6]: 0.966
normalized growth [7]: 0.946
normalized growth [8]: 0.444 (active)
normalized growth [9]: 0.941
normalized growth (locus YJL187C, strain SWE1, active compounds read low): 0.969
normalized growth [10]: 0.982
normalized growth [11]: 0.914
normalized growth [12]: 0.851
normalized growth [13]: 0.969
normalized growth [14]: 0.762 (active)
normalized growth [15]: 0.881
normalized growth [16]: 0.918
normalized growth [17]: 0.962
normalized growth [18]: 0.976
normalized growth [26]: 0.825
normalized growth [19]: 0.962
normalized growth [20]: 0.984
normalized growth [21]: 0.961
normalized growth [22]: 0.926
normalized growth [23]: 0.959
normalized growth [24]: 0.909
normalized growth [25]: 0.534 (active)

COc1ccccc1NC(=O)Nc1nn(C)c2cccc(OC)c12
normalized growth (locus YAR019C, strain CDC15, active compounds read low): 0.917
normalized growth (locus YBL105C, strain PKC1, active compounds read low): 0.918
normalized growth (locus YBR135W, strain CKS1, active compounds read low): 0.933
normalized growth (locus YBR136W, strain MEC1, active compounds read low): 0.919
normalized growth (locus YBR160W, strain CDC28, active compounds read low): 0.932
normalized growth (locus YDL017W, strain CDC7, active compounds read low): 0.924
normalized growth (locus YDL028C, strain MPS1, active compounds read low): 0.938
normalized growth [4]: 0.951
normalized growth (locus YDL108W, strain KIN28, active compounds read low): 0.924
normalized growth (locus YDL132W, strain cdc53, active compounds read low): 0.925
normalized growth (locus YDL214C, strain PRR2, active compounds read low): 0.843
normalized growth (locus YDR052C, strain DBF4, active compounds read low): 0.94
normalized growth (locus YDR054C, strain cdc34, active compounds read low): 0.879
normalized growth (locus YDR226W, strain ADK1, active compounds read low): 0.938
normalized growth (locus YDR477W, strain SNF1, active compounds read low): 0.781
normalized growth (locus YER123W, strain YCK3, active compounds read low): 0.811
normalized growth (locus YER133W, strain GLC7, active compounds read low): 0.731
normalized growth (locus YFL009W, strain cdc4, active compounds read low): 0.94
normalized growth (locus YFL029C, strain CAK1, active compounds read low): 0.914
normalized growth (locus YFR003C, strain YPI1, active compounds read low): 0.924
normalized growth (locus YFR019W, strain FAB1, active compounds read low): 0.907
normalized growth (locus YFR028C, strain CDC14, active compounds read low): 0.93
normalized growth (locus YGR040W, strain KSS1, active compounds read low): 0.766
normalized growth (locus YGR052W, strain FMP48, active compounds read low): 0.845
normalized growth (locus YGR092W, strain DBF2, active compounds read low): 0.81
normalized growth [8]: 0.637 (active)
normalized growth (locus YHR079C, strain IRE1, active compounds read low): 0.815
normalized growth (locus YHR082C, strain KSP1, active compounds read low): 0.843
normalized growth (locus YHR205W, strain SCH9, active compounds read low): 0.835
normalized growth (locus YIL147C, strain SLN1, active compounds read low): 0.935
normalized growth (locus YJL095W, strain BCK1, active compounds read low): 0.687
normalized growth (locus YJL128C, strain PBS2, active compounds read low): 0.953
normalized growth (locus YJL157C, strain FAR1, active compounds read low): 0.816
normalized growth (locus YJR016C, strain ILV3, active compounds read low): 0.928
normalized growth (locus YJR066W, strain TOR1 (second series), active compounds read low): 0.794
normalized growth (locus YJR066W, strain TOR1, active compounds read low): 0.775
normalized growth (locus YKL048C, strain ELM1, active compounds read low): 0.93
normalized growth (locus YKL067W, strain YNK1, active compounds read low): 0.866
normalized growth (locus YKL101W, strain HSL1, active compounds read low): 0.855
normalized growth (locus YKL193C, strain SDS22, active compounds read low): 0.914
normalized growth (locus YKL203C, strain TOR2, active compounds read low): 0.776
normalized growth (locus YLR113W, strain HOG1, active compounds read low): 0.599 (active)
normalized growth (locus YLR133W, strain CKI1, active compounds read low): 0.818
normalized growth (locus YLR403W, strain SFP1, active compounds read low): 0.649 (active)
normalized growth (locus YML070W, strain DAK1, active compounds read low): 0.824
normalized growth (locus YMR001C, strain CDC5, active compounds read low): 0.902
normalized growth (locus YMR205C, strain PFK2 (second series), active compounds read low): 0.863
normalized growth (locus YMR277W, strain FCP1, active compounds read low): 0.918
normalized growth (locus YNL006W, strain LST8, active compounds read low): 0.933
normalized growth (locus YNL020C, strain ARK1, active compounds read low): 0.818
normalized growth (locus YNL161W, strain CBK1, active compounds read low): 0.929
normalized growth (locus YNL183C, strain NPR1, active compounds read low): 0.745
normalized growth (locus YNL207W, strain RIO2, active compounds read low): 0.91
normalized growth (locus YNL222W, strain SSU72, active compounds read low): 0.929
normalized growth (locus YNL307C, strain MCK1 (second series), active compounds read low): 0.827
normalized growth (locus YOL078W, strain AVO1, active compounds read low): 0.914
normalized growth (locus YOL136C, strain PFK27, active compounds read low): 0.81
normalized growth (locus YOR061W, strain CKA2, active compounds read low): 0.866
normalized growth (locus YOR119C, strain RIO1, active compounds read low): 0.8
normalized growth (locus YOR231W, strain MKK1, active compounds read low): 0.734
normalized growth (locus YOR329C, strain SCD5, active compounds read low): 0.933
normalized growth (locus YPL031C, strain PHO85, active compounds read low): 0.724
normalized growth (locus YPL153C, strain RAD53, active compounds read low): 0.742
normalized growth (locus YPL204W, strain HRR25, active compounds read low): 0.719
normalized growth (locus YPL209C, strain IPL1, active compounds read low): 0.943
normalized growth (locus YPL256C, strain CLN2, active compounds read low): 0.73 (active)
normalized growth (locus YPR025C, strain CCL1, active compounds read low): 0.926
normalized growth (locus YPR106W, strain ISR1, active compounds read low): 0.916
normalized growth (locus YPR111W, strain DBF20, active compounds read low): 0.919
normalized growth (strain NNK1, active compounds read low): 0.908
normalized growth (strain TSCII, active compounds read low): 0.915

COc1ccccc1NC(=O)Nc1nc(-c2cccnc2)nc2ccccc12
normalized growth [1]: 1.01
normalized growth (locus YAL040C, strain CLN3, active compounds read low): 1.02
normalized growth (locus YCL061C, strain MRC1 (second series), active compounds read low): 1
normalized growth (locus YDR363W, strain ESC2, active compounds read low): 1.02
normalized growth (locus YER002W, strain NOP16, active compounds read low): 1.04
normalized growth [7]: 0.993
normalized growth (locus YGR229C, strain SMI1, active compounds read low): 1.01
normalized growth [18]: 1.01
normalized growth [26]: 1.02
normalized growth (locus YNL128W, strain TEP1, active compounds read low): 0.998
normalized growth (locus YNL175C, strain NOP13, active compounds read low): 0.977
normalized growth (locus YNL197C, strain WHI3, active compounds read low): 1.01
normalized growth (locus YNL224C, strain SQS1, active compounds read low): 1.01
normalized growth (locus YOR083W, strain WHI5 (second series), active compounds read low): 1.01
normalized growth [23]: 1.01
